Reference: the supplement of paper PMC6607015
Where a name gives a salt, the structure may show the parent alone.

Tests used:
Conditions in all cases: compound concentration in added solution (µM; 5 µl added to 20 µl cells): 10; 18 h
A431 [1] = assay: LBPA endosome anti-LBPA integrated intensity (sum per cell), Z-score; higher = more LBPA staining
Method in brief: (§1)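 Each value is a Z-score normalised in AcuityXpress from per-cell integrated LBPA or filipin intensity, taken over the whole cell or within LBPA endosomes. Duplicate 384-well imaging plates held 5 µl of 10 µM compound solution, onto which 3,500 HeLa MZ or A431 cells in 20 µl were seeded per well. After 18 h the cells were fixed in 4% PFA, stained with 6C4 anti-LBPA antibody, filipin, propidium iodide and CellTracker green, imaged four times per well at 20× and segmented in MetaXpress.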

HeLa MZ [2] = assay: as above
Method in brief: as §1

A431 [3] = assay: whole-cell filipin (free cholesterol) integrated intensity, Z-score; higher = more cholesterol staining
Method in brief: as §1

HeLa MZ [4] = assay: as above
Method in brief: as §1

A431 [5] = assay: filipin (cholesterol) integrated intensity within LBPA endosomes, Z-score; higher = more cholesterol in LBPA endosomes
Method in brief: as §1

HeLa MZ [6] = assay: as above
Method in brief: as §1

SMILES	LBPA endosome anti-LBPA integrated intensity (z-score) (A431 [1])	LBPA endosome anti-LBPA integrated intensity (z-score) (HeLa MZ [2])	whole-cell filipin (z-score) (A431 [3])	whole-cell filipin (z-score) (HeLa MZ [4])	filipin (z-score) (A431 [5])	filipin (z-score) (HeLa MZ [6])
CCN(CC)CCOC(=O)C1(c2ccc([N+](=O)[O-])cc2)CCCC1 [Nitrocaramiphen hydrochloride]	-0.558	0.568	-0.0743	-0.278	-0.346	-0.0224
CC[C@@H](CO)NCCN[C@@H](CC)CO [Ethambutol dihydrochloride]	-0.297	-0.0372	-0.506	-0.399	-0.429	-0.483
Cc1ccnc(NS(=O)(=O)c2ccc(N)cc2)n1 [Sulfamerazine]	-0.529	-1.13	-0.353	-0.0674	-0.45	-0.567
O=C(NCC1CCCCN1)c1cc(OCC(F)(F)F)ccc1OCC(F)(F)F (centres undefined) [Flecainide acetate]	0.848	1.72	1.08	0.76	0.948	0.836
CC(C)NC[C@@H](O)COc1ccc(CC(N)=O)cc1 [(R)-(+)-Atenolol]	-0.596	-1.65	-0.23	-0.591	-0.512	-0.472
Cc1onc(-c2ccccc2)c1C(=O)N[C@@H]1C(=O)N2[C@@H]1SC(C)(C)[C@@H]2C(=O)O [Oxacillin sodium]	-0.391	0.32	-0.277	-0.0335	-0.382	-0.445
CN(c1nccc(=O)[nH]1)C1CCN(c2nc3ccccc3n2Cc2ccc(F)cc2)CC1 [Mizolastine]	-0.6	0.425	-0.708	0.222	-0.551	0.0832
CN(C)CCOC(c1ccccc1)c1ccccc1.Cn1c(=O)c2[nH]c(Cl)nc2n(C)c1=O [Dimenhydrinate]	-0.457	0.504	-0.514	-0.355	-0.463	-0.165
CNCCCC12CCC(c3ccccc31)c1ccccc12 [Maprotiline hydrochloride]	1.93	0.295	1.09	1.4	2.92	3.38
Nc1nc(NC2CC2)c2ncn([C@H]3C=C[C@@H](CO)C3)c2n1 [Abacavir Sulfate]	-0.557	-0.156	-0.517	-0.596	-0.478	-0.612
NC[C@@H]1O[C@@H](O[C@H]2[C@H](O)[C@@H](O[C@H]3O[C@H](CO)[C@@H](O)[C@H](N)[C@H]3O)[C@H](N)C[C@@H]2N)[C@@H](O)[C@H](O)[C@H]1O [Kanamycin A sulfate]	-0.635	-0.981	-0.97	-0.361	-0.515	-0.597
CCN(CC)CCNC(=O)COc1ccc(OC)cc1 [Mefexamide hydrochloride]	-0.352	0.346	-0.627	-0.811	-0.519	-0.36
CCN(CC)CCc1nc(-c2ccccc2)no1 [Oxalamine citrate salt]	-0.387	0.162	-0.277	-0.546	-0.442	-0.374
CSc1ccc2c(c1)N(CCC1CCCCN1C)c1ccccc1S2 (centres undefined) [Thioridazine hydrochloride]	1.04	0.375	-0.796	-0.81	1.25	1.45
CC(CCc1ccc(O)cc1)NCCc1ccc(O)c(O)c1 (centres undefined) [Dobutamine hydrochloride]	-0.212	0.142	-0.349	-0.893	-0.473	-0.28
Cc1noc(NS(=O)(=O)c2ccc(N)cc2)c1C [Sulfisoxazole]	-0.641	-0.742	-0.79	-0.499	-0.574	-0.486
CC1CCc2cc(F)cc3c(=O)c(C(=O)O)cn1c23 (centres undefined) [Flumequine]	-0.63	-0.763	-0.836	-0.225	-0.543	-0.72
C[C@H](O)C(=O)Nc1c(I)c(C(=O)NC(CO)CO)c(I)c(C(=O)NC(CO)CO)c1I [Iopamidol]	-0.637	-1.5	-0.34	-0.1	-0.494	-0.379
CC(C)(C(=O)c1cccnc1)c1cccnc1 [Metyrapone]	-0.435	-0.575	-0.128	-0.599	-0.359	-0.375
O=S(=O)(O)c1cc(O)ccc1O [Ethamsylate]	-0.297	0.237	0.0355	-0.226	-0.436	-0.57
C[C@H]1NC(=O)NC1=O [Methylhydantoin-5-(D)]	-0.487	-0.363	-0.289	-0.267	-0.458	-0.381
CCOC(=O)[C@H](CCc1ccccc1)N[C@H]1CCc2ccccc2N(CC(=O)O)C1=O [Benazepril HCl]	-0.544	-0.517	-0.676	-0.703	-0.597	-0.712
COc1cc(NC(C)CCCN)c2ncccc2c1 (centres undefined) [Primaquine diphosphate]	-0.0886	0.528	-0.291	-0.377	-0.187	0.116
CCN(CC)CCOCCOC(=O)C1(c2ccccc2)CCCC1 [Carbetapentane citrate]	0.618	1.63	0.819	0.39	0.894	0.461
CCC1=C(C)CN(C(=O)NCCc2ccc(S(=O)(=O)NC(=O)N[C@H]3CC[C@H](C)CC3)cc2)C1=O [Glimepiride]	-0.623	-0.491	-0.412	-0.0517	-0.467	-0.486

SMILES	LBPA endosome anti-LBPA integrated intensity (z-score) (A431 [1])	LBPA endosome anti-LBPA integrated intensity (z-score) (HeLa MZ [2])	whole-cell filipin (z-score) (A431 [3])	whole-cell filipin (z-score) (HeLa MZ [4])	filipin (z-score) (A431 [5])	filipin (z-score) (HeLa MZ [6])
C#C[C@]1(OC(C)=O)CC[C@H]2[C@@H]3CCC4=CC(=NO)CC[C@@H]4[C@H]3CC[C@@]21CC (mixture of isomers) [Norgestimate]	-0.26	1.65	0.197	0.173	-0.31	0.087
C[C@]12CC[C@@H]3c4ccc(O)cc4CC[C@H]3[C@@H]1C[C@@H](O)[C@@H]2O [Estriol]	-0.219	0.135	-0.24	-0.552	-0.367	-0.397
O=C(O)/C=C/c1ccc(Cn2ccnc2)cc1 [Ozagrel hydrochloride]	-0.373	0.0325	0.164	0.704	-0.284	-0.0855
CC1=Nc2ccc(Cl)cc2S(=O)(=O)N1 [Diazoxide]	-0.529	-1.17	-0.801	-0.471	-0.542	-0.481
CCC(C)(C)C(=O)O[C@H]1C[C@@H](C)C=C2C=C[C@H](C)[C@H](CC[C@@H]3C[C@@H](O)CC(=O)O3)[C@H]21 [Simvastatin]	-0.965	-1.54	-0.982	-0.319	-0.637	0.381
CN(C)/N=N/c1[nH]cnc1C(N)=O [Dacarbazine]	-0.547	-0.605	-0.746	-0.976	-0.487	-0.668
CN(C)C(=O)C(CCN1CCC(O)(c2ccc(Cl)cc2)CC1)(c1ccccc1)c1ccccc1 [Loperamide hydrochloride]	2.04	1.35	0.703	1.87	3.45	3.57
CN1CCN(C2=Nc3cc(Cl)ccc3Nc3ccccc32)CC1 [Clozapine]	1.19	2.46	0.629	-0.114	0.781	1.4
COc1ccc2[nH]cc(CCNC(C)=O)c2c1 [Melatonin]	-0.518	0.193	-0.621	-0.435	-0.528	-0.543
C#C[C@]1(O)CC[C@H]2[C@@H]3[C@H](C)CC4=C(CCC(=O)C4)[C@H]3CC[C@@]21C [Tibolone]	-0.522	-0.57	-0.775	-0.295	-0.476	-0.561
NS(=O)(=O)c1cc2c(cc1Cl)NCNS2(=O)=O [Hydrochlorothiazide]	-0.538	-1.08	-0.757	-0.0813	-0.476	-0.419
CN(C)CC/C=C1/c2ccccc2Sc2ccc(Cl)cc21 [Chlorprothixene hydrochloride]	4.13	2.63	1.46	0.54	2.61	2.32
OC(c1cc(C(F)(F)F)nc2c(C(F)(F)F)cccc12)C1CCCCN1 (centres undefined) [Mefloquine hydrochloride]	2	-0.429	0.872	-0.477	1.56	1.56
CNCCC(Oc1ccccc1OC)c1ccccc1 (centres undefined) [Nisoxetine hydrochloride]	-0.0713	0.75	0.38	0.302	-0.0689	-0.0239
O=C(Cn1ccnc1[N+](=O)[O-])NCCO [Etanidazole]	-0.499	-0.402	-0.226	0.609	-0.413	-0.325
COc1cc(C(=O)OCCCN2CCCN(CCCOC(=O)c3cc(OC)c(OC)c(OC)c3)CC2)cc(OC)c1OC [Dilazep dihydrochloride]	3.35	1.34	3.19	3.53	3.75	4.35
CN1CCCN(C(c2ccccc2)c2ccc(Cl)cc2)CC1 (centres undefined) [Homochlorcyclizine dihydrochloride]	2.75	1.74	0.946	-0.527	2.1	1.46
Clc1ccc(COC(Cn2ccnc2)c2ccc(Cl)cc2Cl)cc1 (centres undefined) [Econazole nitrate]	0.0817	1.63	0.484	0.898	-0.0604	0.606
CN1CCN(C(c2ccccc2)c2ccc(Cl)cc2)CC1 (centres undefined) [Chlorcyclizine hydrochloride]	1.56	0.74	1.78	-0.254	1.24	0.687
CC(C)NNC(=O)c1ccncc1 [Iproniazide phosphate]	-0.439	-0.948	-0.562	-0.228	-0.44	-0.477
CC(C[N+](C)(C)C)OC(N)=O (centres undefined) [Bethanechol chloride]	-0.55	-0.64	-0.316	-0.111	-0.415	-0.495
CC(C(=O)O)c1ccc2c(c1)Cc1cccnc1O2 (centres undefined) [Pranoprofen]	-0.52	-0.228	-0.251	-0.607	-0.527	-0.553
CCOC(=O)NNc1nncc2ccccc12 [Todralazine hydrochloride]	-0.642	-1.72	-0.897	-0.795	-0.572	-0.622
COCC(=O)Nc1c(I)c(C(=O)NCC(O)CO)c(I)c(C(=O)N(C)CC(O)CO)c1I (centres undefined) [Iopromide]	-0.665	-1.68	-0.559	-0.164	-0.527	-0.574
